We go through eight compounds from PMC11062922 (Nature Chemical Biology, 2023).

Read-outs that look alike come from different tables or passages of the source.

The test system of one assay is AAK1. Details: species or system human, MV4-11 + K-562 + COLO205 + SK-N-BE2 + OVCAR-8. As to conditions: read-out: apparent Kd, n = 1.
The next assay has as its system BMP2K. More on the design: species or system human, MV4-11 + K-562 + COLO205 + SK-N-BE2 + OVCAR-8. The conditions noted are these: read-out: apparent Kd, n = 1.
A further assay deals with CLK1. More on the design: species or system human, MV4-11 + K-562 + COLO205 + SK-N-BE2 + OVCAR-8. The conditions noted are these: read-out: apparent Kd, n = 1.
The test system of a further assay is CLK4. Details: species or system human, MV4-11 + K-562 + COLO205 + SK-N-BE2 + OVCAR-8. The conditions noted are these: read-out: apparent Kd, n = 1.
Another assay deals with FLT4. More on the design: species or system human, MV4-11 + K-562 + COLO205 + SK-N-BE2 + OVCAR-8. As to conditions: read-out: apparent Kd; compound concentrations: 100 nM and 1000 nM (sheet 'Samples'), CATDS: 1.78487472229053E-2; n = 1.
A further assay relates to GAK. Details: species or system human, MV4-11 + K-562 + COLO205 + SK-N-BE2 + OVCAR-8. As to conditions: read-out: apparent Kd, n = 1.
The test system of a further assay is GSK3A. More on the design: species or system human, MV4-11 + K-562 + COLO205 + SK-N-BE2 + OVCAR-8. As to conditions: read-out: apparent Kd, n = 1.
Another assay deals with GSK3B. More on the design: species or system human, MV4-11 + K-562 + COLO205 + SK-N-BE2 + OVCAR-8. As to conditions: read-out: apparent Kd, n = 1.
Another assay concerns PAK4. Details: species or system human, MV4-11 + K-562 + COLO205 + SK-N-BE2 + OVCAR-8. As to conditions: read-out: apparent Kd; compound concentrations: 100 nM and 1000 nM (sheet 'Samples'), CATDS: 1.9668858061390699E-2; n = 1.
For another assay, the system named is PKN1. More on the design: species or system human, MV4-11 + K-562 + COLO205 + SK-N-BE2 + OVCAR-8. As to conditions: read-out: apparent Kd, n = 1.
The next assay concerns PKN3. More on the design: species or system human, MV4-11 + K-562 + COLO205 + SK-N-BE2 + OVCAR-8. The conditions noted are these: read-out: apparent Kd, n = 1.
The test system of a further assay is PRKAG1. Details: species or system human, MV4-11 + K-562 + COLO205 + SK-N-BE2 + OVCAR-8. The conditions noted are these: read-out: apparent Kd, compound concentrations: 100 nM and 1000 nM (sheet 'Samples'), n = 1.
The target of a further assay is Q6ZSR9 (human, UniProt Q6ZSR9). More on the design: species or system MV4-11 + K-562 + COLO205 + SK-N-BE2 + OVCAR-8. As to conditions: read-out: apparent Kd, n = 1.
Sequence of Q6ZSR9 (Q6ZSR9 whole entry, looked up): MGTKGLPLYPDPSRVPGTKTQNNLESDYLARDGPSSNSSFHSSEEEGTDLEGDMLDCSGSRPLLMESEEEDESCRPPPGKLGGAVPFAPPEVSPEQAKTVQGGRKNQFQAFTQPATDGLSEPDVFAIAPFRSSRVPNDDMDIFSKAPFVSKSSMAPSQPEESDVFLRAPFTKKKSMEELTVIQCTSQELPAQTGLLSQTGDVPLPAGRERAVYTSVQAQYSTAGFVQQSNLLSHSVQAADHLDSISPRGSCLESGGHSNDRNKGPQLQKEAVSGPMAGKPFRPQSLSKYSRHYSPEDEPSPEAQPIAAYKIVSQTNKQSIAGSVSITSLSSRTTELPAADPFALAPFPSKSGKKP
Another assay has as its system RET. Details: species or system human, MV4-11 + K-562 + COLO205 + SK-N-BE2 + OVCAR-8. As to conditions: read-out: apparent Kd, compound concentrations: 100 nM and 1000 nM (sheet 'Samples'), n = 1.
The next assay concerns SIK2. More on the design: species or system human, MV4-11 + K-562 + COLO205 + SK-N-BE2 + OVCAR-8. The conditions noted are these: read-out: apparent Kd, n = 1.
Another assay concerns CSNK2A1;CSNK2A3. Details: species or system human, MV4-11 + K-562 + COLO205 + SK-N-BE2 + OVCAR-8. As to conditions: read-out: apparent Kd, compound concentrations: 100 nM and 1000 nM (sheet 'Samples'), n = 1.
The subject of a further assay is CSNK2A2. Details: species or system human, MV4-11 + K-562 + COLO205 + SK-N-BE2 + OVCAR-8. As to conditions: read-out: apparent Kd, compound concentrations: 100 nM and 1000 nM (sheet 'Samples'), n = 1.
A further assay has as its system NUAK1. More on the design: species or system human, MV4-11 + K-562 + COLO205 + SK-N-BE2 + OVCAR-8. As to conditions: read-out: apparent Kd; compound concentrations: 100 nM and 1000 nM (sheet 'Samples'), CATDS: 0.30685592880619; n = 1.
A further assay deals with MELK. More on the design: species or system human, MV4-11 + K-562 + COLO205 + SK-N-BE2 + OVCAR-8. The conditions noted are these: read-out: apparent Kd; compound concentrations: 100 nM and 1000 nM (sheet 'Samples'), CATDS: 0.103385588540624; n = 1.
The mark [1] stands for this setting: compound concentrations:100 nM and 1000 nM (sheet 'Samples').

With `Cl.Cn1c(=O)c(Cc2ccccc2F)cc2cnc(NC3CCOCC3)nc21` [RO3305377-001], the potency estimated from few doses with AAK1 (compound concentrations: 100 nM and 1000 nM (sheet 'Samples'), CATDS: 2.16510603665701E-2) was 917 nM; in the assay with BMP2K (compound concentrations: 100 nM and 1000 nM (sheet 'Samples'), CATDS: 1.6723713809558501E-2), 1910 nM; in the assay on CLK1 (compound concentrations: 100 nM and 1000 nM (sheet 'Samples'), CATDS: 1.9184829290140398E-2) it was 1250 nM; in the assay with CLK4 (compound concentrations: 100 nM and 1000 nM (sheet 'Samples'), CATDS: 2.3036060895887101E-2), 796 nM; in the assay with FLT4, 1540 nM; in the assay with GAK (compound concentrations: 100 nM and 1000 nM (sheet 'Samples'), CATDS: 3.35725694953104E-2), 389 nM. In addition, the potency estimated from few doses was 459 nM in the assay with GSK3A (compound concentrations: 100 nM and 1000 nM (sheet 'Samples'), CATDS: 3.04876999302407E-2); 722 nM in the assay on GSK3B (compound concentrations: 100 nM and 1000 nM (sheet 'Samples'), CATDS: 2.4100870065686699E-2); 1170 nM in the assay on PAK4; 2080 nM in the assay with PKN1 (compound concentrations: 100 nM and 1000 nM (sheet 'Samples'), CATDS: 1.63422390888056E-2); 1350 nM in the assay with PKN3 (compound concentrations: 100 nM and 1000 nM (sheet 'Samples'), CATDS: 1.86767996374981E-2); 801 nM in the assay with PRKAG1 (CATDS: 2.2977618233773301E-2). Also, the potency estimated from few doses in the assay with Q6ZSR9 (compound concentrations: 100 nM and 1000 nM (sheet 'Samples'), CATDS: 2.0313751812051702E-2) is 1070 nM; in the assay with RET (CATDS: 2.33186267232918E-2), 775 nM; with SIK2 (compound concentrations: 100 nM and 1000 nM (sheet 'Samples'), CATDS: 2.09056260277059E-2) it was 998 nM.
`O=C1N=C(NCCc2ccccc2Cl)S/C1=C\c1ccc2ncccc2c1` [RO4498484-000]: the potency estimated from few doses with AAK1 (compound concentrations: 100 nM and 1000 nM (sheet 'Samples'), CATDS: 7.0672381673146406E-2) is 1000 nM; with CLK1 (compound concentrations: 100 nM and 1000 nM (sheet 'Samples'), CATDS: 0.163722912511999) it was 151 nM; in the assay with CLK4 (compound concentrations: 100 nM and 1000 nM (sheet 'Samples'), CATDS: 0.193469538942661) it was 114 nM; with CSNK2A1;CSNK2A3 (CATDS: 0.166165421111277), 147 nM; in the assay with CSNK2A2 (CATDS: 0.20425555691522501), 105 nM; in the assay on GAK (compound concentrations: 100 nM and 1000 nM (sheet 'Samples'), CATDS: 6.92626012786898E-2) it was 1060 nM. The potency estimated from few doses in the assay with Q6ZSR9 (compound concentrations: 100 nM and 1000 nM (sheet 'Samples'), CATDS: 7.2207205601376195E-2) is 937 nM.
In the case of `Cc1occc1-c1nc(N)c(OC[C@@H](N)Cc2c[nH]c3ccccc23)cc1-c1cc2c(C)n[nH]c2cn1` [GSK1660450B], the potency estimated from few doses in the assay with AAK1 (setting [1]) is 1070 nM; in the assay on CLK1 (setting [1]) it was 339 nM; in the assay on CLK4 (setting [1]), 441 nM; in the assay with GAK (setting [1]) it was 38.2 nM; in the assay with GSK3A (setting [1]) it was 273 nM; with GSK3B (setting [1]), 62.6 nM. Further, the potency estimated from few doses in the assay with PKN1 (setting [1]) was 87.6 nM; with PKN3 (setting [1]) it was 845 nM; with Q6ZSR9 (setting [1]), 1670 nM; in the assay on SIK2 (setting [1]) it was 427 nM.
With `NS(=O)(=O)c1ccc(N/C=C2\C(=O)Nc3ccc4ncsc4c32)cc1` [GW297361X], the potency estimated from few doses in the assay on AAK1 (compound concentrations: 100 nM and 1000 nM (sheet 'Samples'), CATDS: 4.1332868698359997E-2) is 785 nM; in the assay on BMP2K (compound concentrations: 100 nM and 1000 nM (sheet 'Samples'), CATDS: 4.6280622165998701E-2), 615 nM; in the assay on CLK4 (compound concentrations: 100 nM and 1000 nM (sheet 'Samples'), CATDS: 3.6697746350308501E-2), 1050 nM; in the assay on CSNK2A1;CSNK2A3 (CATDS: 3.0344109186555501E-2) it was 1830 nM; in the assay on CSNK2A2 (CATDS: 3.6316988085140701E-2), 1070 nM; with NUAK1, 33.6 nM. Also, in the assay with Q6ZSR9 (compound concentrations: 100 nM and 1000 nM (sheet 'Samples'), CATDS: 3.8953206873676101E-2), the potency estimated from few doses was 902 nM.
Consider `O=C1N=C(NCc2ccccc2Br)S/C1=C\c1ccc2ncccc2c1` [RO4506918-000], for which the potency estimated from few doses was 910 nM with AAK1 (compound concentrations: 100 nM and 1000 nM (sheet 'Samples'), CATDS: 8.9232255617264805E-2); 202 nM in the assay with CLK1 (compound concentrations: 100 nM and 1000 nM (sheet 'Samples'), CATDS: 0.17031966096866); 76.5 nM in the assay on CLK4 (compound concentrations: 100 nM and 1000 nM (sheet 'Samples'), CATDS: 0.31130162986837101); 383 nM in the assay with CSNK2A1;CSNK2A3 (CATDS: 0.124108593087182); 162 nM in the assay on CSNK2A2 (CATDS: 0.192604305943326); 804 nM in the assay with Q6ZSR9 (compound concentrations: 100 nM and 1000 nM (sheet 'Samples'), CATDS: 9.2903146742856602E-2).
`CNc1nccc(-c2ccc3c(N)n[nH]c3c2)n1` [GSK2206003A]: the potency estimated from few doses is 108 nM with AAK1 (compound concentrations: 100 nM and 1000 nM (sheet 'Samples'), CATDS: 0.11797009071744601); 897 nM in the assay on BMP2K (compound concentrations: 100 nM and 1000 nM (sheet 'Samples'), CATDS: 5.7170227951540302E-2); 36.5 nM in the assay with CLK1 (compound concentrations: 100 nM and 1000 nM (sheet 'Samples'), CATDS: 0.21779714475359599); 48 nM in the assay on CLK4 (compound concentrations: 100 nM and 1000 nM (sheet 'Samples'), CATDS: 0.18290440862860499); 145 nM in the assay with MELK; 73.1 nM in the assay with Q6ZSR9 (compound concentrations: 100 nM and 1000 nM (sheet 'Samples'), CATDS: 0.14345562945172299). Besides, the potency estimated from few doses with RET (CATDS: 0.14057536576690199) was 76 nM.
Regarding `NS(=O)(=O)c1ccc(N/N=C2\C(=O)Nc3ccc(-c4cnco4)cc32)cc1` [GW276655_KCGS], the values for the potency estimated from few doses in the assay on AAK1 (setting [1]), in the assay on BMP2K (setting [1]) and with Q6ZSR9 (setting [1]) were 1180 nM, 518 nM and 782 nM, respectively.
`COc1ccc(Nc2nccc(NCCNC(=O)Nc3cc(C)ccc3C)n2)cc1` [GSK1379899A]: the potency estimated from few doses is 1930 nM in the assay with AAK1 (compound concentrations: 100 nM and 1000 nM (sheet 'Samples'), CATDS: 4.14189738717365E-2); 1220 nM in the assay with GAK (compound concentrations: 100 nM and 1000 nM (sheet 'Samples'), CATDS: 4.9044286773088197E-2); 102 nM in the assay with GSK3A (compound concentrations: 100 nM and 1000 nM (sheet 'Samples'), CATDS: 0.21656856359749399); 1260 nM in the assay with GSK3B (compound concentrations: 100 nM and 1000 nM (sheet 'Samples'), CATDS: 4.8399492982865999E-2); 1070 nM in the assay on PRKAG1 (CATDS: 5.18818459595803E-2).
